Hits are enriched below; roughly 6.7% of the tested compounds scored in any of these assays.
Pf Dd2 growth = P. falciparum Dd2 growth inhibitors, primary screen, SYBR Green fluorescence, single dose replicates. 72 h; active compounds read low. activity change, % at 10 µM. actives 2.3% (n = 94,000); in the data active means activity change below about -80%; inconclusive means no clear call, values can overlap the other calls
C diff HTS = C. difficile growth inhibitors, primary screen, HTS | AID 1259249, 2017 | Clostridium difficile clinical isolate growth, OD600, 24 h; active compounds read low | actives 0.25% (n = 86,000) | growth activity, negative = inhibition, % at 16 µg/mL (by protocol);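 active means mean growth activity at or below -80% and every replicate also at or below -80%; inconclusive means mean at or below -80% but some replicate above -80%; inactive means mean growth activity above -80%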
T cruzi growth-1 = T. cruzi intracellular proliferation inhibitors, primary screen, cell-based, beta-gal Tulahuen parasites, NIH3T3 host, luminescence; T. cruzi beta-gal in NIH3T3, GalScreen luminescence, 90 h; inhibition, % at 8.34 µM; actives 5.9% (n = 77,000);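 active means mean inhibition above about 93%, with at least 55% of replicates each passing it, limit read from the data, passing the limit was not always enough; inconclusive means only one of those two conditions holds; inactive means neither condition holds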
T cruzi growth-2 = T. cruzi intracellular proliferation inhibitors, confirmation, cell-based, NIH3T3 host, beta-gal parasite, luminescence, cherry-pick | shares compounds with T cruzi growth-1 | T. cruzi beta-gal in NIH3T3, GalScreen luminescence, 90 h | inhibition, % at 8.35 µM | actives 72% (n = 5,600) | AID 651739, 2012;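 active means mean replicate inhibition above about 95% and at least 55% of replicates individually reaching it, limit read from the data; inconclusive means only one of the two criteria is met; inactive means neither criterion is met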
T cruzi growth-3 = inhibitors of intracellular T. cruzi replication, confirmation, NIH3T3 host cells, beta-gal parasites, cherry-pick, set 2; actives 21% (n = 5,600); T. cruzi beta-gal in NIH3T3, GalScreen luminescence, 90 h; shares compounds with T cruzi growth-1; inhibition, % at 2.09 µM;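 active means mean inhibition above about 95%, with at least 55% of replicates also reaching it, limit read from the data; inconclusive means meets just one of the two conditions; inactive means meets neither condition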
NIH3T3 tox = cytotoxicity in mouse NIH/3T3 fibroblasts, confirmation, cytotoxicity control for T. cruzi proliferation inhibitor project, cell-based, cherry-pick, single point. shares compounds with T cruzi growth-1. NIH/3T3 viability, CellTiter-Glo ATP luminescence, 90 h. cytotoxicity (signal decrease), % at 8.35 µM. actives 14% (n = 5,600). AID 651742, 2012;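 active means mean signal decrease across replicates above about 35% based on untreated-well scatter, with enough replicates individually passing, limit read from the data; inconclusive means no rule stated though some were filed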
NIH3T3 tox 2 = NIH/3T3 fibroblast cytotoxicity, confirmation, cytotoxicity control, cell-based, cherry-pick, single point, set 2; shares compounds with T cruzi growth-1; NIH/3T3 viability, CellTiter-Glo ATP luminescence, 90 h; inhibition, % at 24.9 µM; actives 56% (n = 5,600); AID 651744, 2012;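 active means mean loss of cell viability signal at or above a set limit, and enough replicates individually reaching it; inconclusive means meets only the mean limit or only the replicate share; inactive means meets neither condition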
Large screens that a line does not name were inactive (follow-up assays come after a bar, where shown).

O=C(Nc1ccc(F)cc1)N1C[C@H]2[C@@H](c3ccccc31)[C@@H](CO)N2Cc1ccccc1Cl	T cruzi growth-1 inconclusive | T cruzi growth-2 101 | T cruzi growth-3 inactive | NIH3T3 tox inactive | NIH3T3 tox 2 inactive
O=C(Nc1ccc(F)cc1)N[C@@H]1CC[C@@H](CCNS(=O)(=O)c2cccc(Cl)c2)O[C@@H]1CO	none
CO[C@@H]1CN(C)C(=O)c2cc(NC(=O)C3CC3)ccc2OC[C@H](C)N(CCC(F)(F)F)C[C@H]1C	none (no result: C diff HTS)
N#C[C@H]1[C@@H](c2ccc(C#Cc3cccc(F)c3)cc2)[C@@H](CO)N1C(=O)C1CCOCC1	none
C[C@@H]1CCCCO[C@@H](CN(C)C(=O)Nc2ccccc2)[C@@H](C)CN([C@@H](C)CO)C(=O)c2cc(NC(=O)Cc3ccccc3)ccc2O1	none (no result: C diff HTS)
COc1ccc(NC(=O)N(C)C[C@H]2Oc3ccc(NS(=O)(=O)c4ccc(Cl)cc4)cc3C(=O)N([C@H](C)CO)C[C@H]2C)cc1	none
COc1ccc(S(=O)(=O)N(C)C[C@H]2OCCCC[C@H](C)Oc3ccc(NC(=O)Nc4ccccc4)cc3C(=O)N([C@@H](C)CO)C[C@@H]2C)cc1	T cruzi growth-1 105 | T cruzi growth-2 110 | T cruzi growth-3 inactive | NIH3T3 tox inactive | NIH3T3 tox 2 inactive
COc1ccc(NC(=O)Nc2ccc3c(c2)C(=O)N([C@H](C)CO)C[C@H](C)[C@H](CN(C)S(=O)(=O)c2ccc(OC)cc2)OCCCC[C@@H](C)O3)cc1	none
CCCN(C)C[C@H]1OCCCC[C@H](C)Oc2ccc(NC(=O)C3CCCCC3)cc2C(=O)N([C@H](C)CO)C[C@H]1C	T cruzi growth-1 108 | T cruzi growth-2 99 | T cruzi growth-3 inactive | NIH3T3 tox inactive | NIH3T3 tox 2 inactive
N#C[C@H]1[C@H](c2ccc(-c3ccccc3F)cc2)[C@@H](CO)N1C(=O)C1CCOCC1	none
CO[C@@H]1CN(C)C(=O)c2cc(NC(C)=O)ccc2OC[C@@H](C)N(C(=O)c2cnccn2)C[C@@H]1C	T cruzi growth-1 inconclusive (no result: C diff HTS)
CNC(=O)C[C@H]1CC[C@H]2[C@H](COc3ccc(NC(=O)Cc4cccs4)cc3C(=O)N2C)O1	none
O=C(NCC[C@H]1CC[C@@H](NC(=O)c2cccnc2)[C@H](CO)O1)Nc1ccc(C(F)(F)F)cc1	none (no result: C diff HTS)
Cc1ccc(S(=O)(=O)N2CC[C@@H]3[C@H](CO)Nc4ccc(-c5cccc(C(=O)N(C)C)c5)cc4[C@@H]32)cc1	none
C[C@@H]1CCCCO[C@H](CN(C)Cc2ccc(C(F)(F)F)cc2)[C@@H](C)CN([C@@H](C)CO)C(=O)c2cc(NS(=O)(=O)c3cccs3)ccc2O1	T cruzi growth-1 112 | T cruzi growth-2 inactive | T cruzi growth-3 112 | NIH3T3 tox inactive | NIH3T3 tox 2 106
C[C@@H]1CN([C@@H](C)CO)S(=O)(=O)c2ccc(Br)cc2O[C@H]1CN(C)S(=O)(=O)c1cccc(F)c1	T cruzi growth-1 106.6 | T cruzi growth-2 111.2 | T cruzi growth-3 inactive | NIH3T3 tox inactive | NIH3T3 tox 2 67.6
CCCNC(=O)N1[C@H](C#N)[C@@H](c2ccc(-c3ccccc3F)cc2)[C@@H]1CO	none
CCC(=O)N(C)C[C@H]1Oc2cc(C#CCC3CCCC3)ccc2S(=O)(=O)N([C@H](C)CO)C[C@@H]1C	none
COc1cccc(S(=O)(=O)N2C[C@@H](O)COC[C@@H]3O[C@@H](CC(=O)N4CCOCC4)CC[C@H]32)c1	none (no result: C diff HTS)
C[C@H](CO)N1C[C@H](C)[C@@H](CN(C)C(=O)CN(C)C)Oc2cc(-c3cccnc3)ccc2S1(=O)=O	none
C[C@@H]1CN([C@@H](C)CO)C(=O)Cc2cc(NC(=O)Nc3ccccc3)ccc2O[C@H]1CN(C)Cc1ccc(C(=O)O)cc1	none
O=C(c1ccc(F)cc1)N1CCCCN2[C@@H](CO)[C@@H](c3ccc(-c4ccccc4)cc3)[C@@H]2C1	none
CCC(=O)N(C)C[C@@H]1Oc2cc(-c3ccccc3OC)ccc2S(=O)(=O)N([C@@H](C)CO)C[C@H]1C	none
COc1ccc(NC(=O)Nc2ccc3c(c2)C(=O)N([C@H](C)CO)C[C@H](C)[C@H](CN(C)S(=O)(=O)c2ccc(F)cc2)OCCCC[C@@H](C)O3)cc1	Pf Dd2 growth inconclusive
O=C(c1ccc2c(c1)OCO2)N1C[C@H]2[C@@H](c3ccccc31)[C@H](CO)N2Cc1ccc2c(c1)OCO2	none
Cc1ccc(S(=O)(=O)N(C)C[C@@H]2Oc3ncc(-c4ccccc4)cc3C(=O)N([C@H](C)CO)C[C@H]2C)cc1	none
C[C@@H]1CN([C@H](C)CO)C(=O)c2cccc(NC(=O)C3CCOCC3)c2O[C@H]1CN(C)Cc1ccc(Oc2ccccc2)cc1	T cruzi growth-1 inconclusive | T cruzi growth-2 102 | T cruzi growth-3 inactive | NIH3T3 tox inactive | NIH3T3 tox 2 inactive
Cc1ccc(S(=O)(=O)N(C)C[C@H]2OCCCC[C@H](C)Oc3ccc(NS(=O)(=O)c4ccc(F)cc4)cc3C(=O)N([C@@H](C)CO)C[C@@H]2C)cc1	T cruzi growth-1 115 | T cruzi growth-2 104 | T cruzi growth-3 inactive | NIH3T3 tox inactive | NIH3T3 tox 2 inactive
Cc1ccccc1-c1ccc(C2[C@@H]3CN(Cc4cncnc4)C[C@H]2N3)cc1 (stereo partly specified)	none (no result: T cruzi growth-1)
CC(C)C#Cc1cnc2c(c1)C(=O)N([C@@H](C)CO)C[C@H](C)[C@H](CN(C)C(=O)Nc1ccccc1F)O2	none (no result: C diff HTS)
CCC(=O)N(C)C[C@H]1Oc2cc(C#CCC3CCCC3)ccc2S(=O)(=O)N([C@@H](C)CO)C[C@H]1C	T cruzi growth-1 119 | T cruzi growth-2 98 | T cruzi growth-3 inactive | NIH3T3 tox inactive | NIH3T3 tox 2 105
C[C@@H]1CN([C@@H](C)CO)S(=O)(=O)c2ccc(-c3ccccc3)cc2O[C@H]1CN(C)C(=O)C1CCCCC1	T cruzi growth-1 inconclusive | T cruzi growth-2 97 | T cruzi growth-3 inactive | NIH3T3 tox inactive | NIH3T3 tox 2 inactive
COc1ccccc1NC(=O)Nc1ccc2c(c1)C(=O)N(C)C[C@@H](OC)[C@H](C)CN(C)[C@H](C)CO2	none (no result: C diff HTS)
CN1c2ccc(C3=CCCCC3)cc2[C@@H]2[C@@H](CCN2C(=O)C2CCOCC2)[C@H]1CO	T cruzi growth-1 105 | T cruzi growth-2 102 | T cruzi growth-3 inactive | NIH3T3 tox inactive | NIH3T3 tox 2 inactive
Cc1ccccc1S(=O)(=O)N1CCCCN2[C@H](C1)[C@H](c1ccc(-c3ccccc3)cc1)[C@@H]2CO	T cruzi growth-1 107 | T cruzi growth-2 102 | T cruzi growth-3 inactive | NIH3T3 tox inactive | NIH3T3 tox 2 48

Screening data: PubChem BioAssay, Broad Institute
